Source: PubChem BioAssay AID1259415 (National Center for Advancing Translational Sciences (NCATS), 2018)
Screen size: about 410,000 compounds; about 18,000 (4.4%) were called active. Not shown: some 7% with an inconclusive outcome. For the sample, actives were picked, then their nearest neighbours and some compounds at random. Unmarked numbers belong to inactive results. Rule as the data show it: active = activity change below about -60%; inconclusive = no clear call, values can overlap the other calls; inactive = above about -39%.

assay: qHTS Assay for inhibitors of the human cytomegalovirus (HCMV); conditions: HFF cells, HCMV-luciferase reporter, 72 h; at 57.5 µM; stronger effect = lower value
Procedure, shortened: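 Two-dose cell screen: HFF monolayers treated with compounds and infected with luciferase-expressing HCMV at 1 PFU/cell, 72 h at 37C, then lysed for luciferase measurement.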
% is scaled to controls: 0 for no effect and ±100 for the full control effect.

SMILES	activity change, negative = inhibition
COCCNC(=O)c1ccc2c(c1)ncn2-c1ccc(C)c(Cl)c1	52.5%
CCOc1ccc(NS(=O)(=O)c2ccc(N)cc2)nn1	-10.2%
O=C(CNS(=O)(=O)c1cccs1)N1CCN(c2ccccc2Cl)CC1	68.5%
Cc1oc(-c2ccccc2)nc1Cn1c(SCc2cccc(C(F)(F)F)c2)nc2cccnc21	-23.2%
CNS(=O)(=O)c1ccc(NC(=O)Nc2ccc3c(c2)OCO3)cc1	61.9%
CC1CCCN(c2nc3c(S(=O)(=O)c4ccc(C(C)C)cc4)nnn3c3ccsc23)C1 (stereo not given)	20%
Cc1nn(CCOc2ccccc2)c(=O)n1-c1ccccc1F	69.3%
CCCCCCOc1ccc(OC(=O)c2cccnc2)cc1	-79.3% (active)
COc1cc2nc(SCC(=O)Nc3ccccc3F)n3nc(-c4ccccc4)nc3c2cc1OC	-6.09%
COc1ccc(SCc2cc(=O)c3ccc(C)c(C)c3[nH]2)cc1	-8.87%
O=C(CSc1nc2ccccc2c(=O)n1-c1ccccc1F)N1CCOCC1	-17.8%
CCCCCCc1cc2cc(-c3nnc(-c4ccccc4)o3)c(=O)oc2cc1O	-100% (active)
COc1cc(OC)cc(-c2nc3nc(C)c(CCC(=O)Nc4ccccc4)c(C)n3n2)c1	4.64%
CCOc1ccc(CCNC(=O)c2c(C)oc3ncn(C)c(=O)c23)cc1	-13.7%
COc1ccc(NC(=O)NCCN2CCN(c3ccc(C)cc3)CC2)c(Cl)c1	14.9%
COc1ccc(OC)c(NC(=O)CN2CCCN(Cc3cc(C)ccc3C)S2(=O)=O)c1	0%
CC(C)(C)OC(=O)N1CCC(c2c(C(=O)N3CCN(c4cccc(Cl)c4)CC3)cnn2-c2cccc(Cl)c2)CC1	26.6%
Cc1cc(NC(=O)CSCc2ccccc2C)no1	-34.5%
N#CC(C#N)=CN=c1ccn(Cc2ccc(Cl)cc2Cl)cc1	-94.3% (active)
Cc1ccc(CNS(=O)(=O)c2ccc(C(=O)N(C)C)s2)cc1	1.6%
O=C(CSc1nccn1Cc1ccc(Cl)cc1)NCc1ccccc1	-18.2%
COc1cnc(-c2ccccn2)nc1Oc1ccc(C(C)(C)C)cc1	-82.7% (active)
O=S(=O)(c1ccc(F)cc1)N1CCN=C1SCc1cccc(F)c1	-18.5%
COc1ccc(Cn2ccn(CC(=O)Nc3cc(C)ccc3C)c(=O)c2=O)cc1	15.8%
O=[N+]([O-])c1ccc(N2CCN(c3ccc(F)cc3)CC2)cn1	-16.4%
